Assay: GAPDH versus PEG-3 reporter suppression – cell-based, luminescence, counter-screen for PEG-3 promoter inhibitor project, SAR follow-up (AID 651551)
Conditions: HeLa PEG-Prom / GAPDH luciferase reporter, 6 or 24 h, run 2, 6 h; at 99 µM (top of the series)

Structure (SMILES) | inhibition % (higher = more inhibition) [%]
O=C(Nc1nc2ccccc2s1)c1nn(-c2ccccc2)c(=O)c2ccccc12 | 6.36
COc1ccccc1Nc1nc(-c2sc(NC(=O)c3ccco3)nc2C)cs1 | 72.7
CCn1cc(C(=O)NCc2ccco2)c(=O)c2cc(S(=O)(=O)N3CCCC3)ccc21 | 42.1
COc1ccc(Cl)cc1Nc1nc(-c2sc(NC(=O)c3ccccc3)nc2C)cs1 | 33.6
Cc1nc(NC(=O)c2ccccc2)sc1-c1csc(Nc2ccccc2)n1 | 74.5
Cc1nc(NC(=O)c2ccccc2)sc1-c1csc(Nc2cccc(Cl)c2C)n1 | 35.5
